Data: PubChem BioAssay (NCATS)
Inconclusive results are not listed. The source made the active and inactive calls. Calls come from the whole dose curve; as a rule, active = well fitted inhibition curve with a large enough effect; inconclusive = small, poorly fitted or top-dose-only effect; inactive = flat fitted curve, though single readings scatter.

What was measured:
Assay in all cases: qHTS profiling for inhibitors of Plasmodium falciparum proliferation (AID 504749); note: nearly all actives have a fitted effect of over 60% in size
Conditions in all cases: P. falciparum in erythrocytes, SYBR Green DNA, 72 h; series mostly up to 28.7 µM
CP252 = system: CP252
Procedure, shortened: (§1)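 P. falciparum-infected erythrocytes (0.3% parasitemia, 2.5% hematocrit final) were exposed to compounds for 72 h at 37 C in 5% CO2, then lysed with SYBR Green buffer overnight at room temperature; parasite DNA fluorescence was normalized to artemisinin and DMSO controls.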

CP256 = system: CP256
Procedure, shortened: as §1

CP260 = system: CP260
Procedure, shortened: as §1

CP262 = system: CP262
Procedure, shortened: as §1

CP265 = system: CP265
Procedure, shortened: as §1

CP266 = system: CP266
Procedure, shortened: as §1

CP268 = system: CP268
Procedure, shortened: as §1

CP269 = system: CP269
Procedure, shortened: as §1

CP286 = system: CP286
Procedure, shortened: as §1

CP291 = system: CP291
Procedure, shortened: as §1

CP297 = system: CP297
Procedure, shortened: as §1

CP305 = system: CP305
Procedure, shortened: as §1

CP315 = system: CP315
Procedure, shortened: as §1

CP325 = system: CP325
Procedure, shortened: as §1

CP329 = system: CP329
Procedure, shortened: as §1

CP335 = system: CP335
Procedure, shortened: as §1

DFO2036 = system: DFO2036
Procedure, shortened: as §1

DIV14 = system: DIV14
Procedure, shortened: as §1

DIV30 = system: DIV30
Procedure, shortened: as §1

Dd2 = system: Dd2
Procedure, shortened: as §1

ECU = system: ECU
Procedure, shortened: as §1

FAB9 = system: FAB9
Procedure, shortened: as §1

GB4 = system: GB4
Procedure, shortened: as §1

HB3 = system: HB3
Procedure, shortened: as §1

JCK = system: JCK
Procedure, shortened: as §1

N140 = system: N140
Procedure, shortened: as §1

P93_24 = system: P93_24
Procedure, shortened: as §1

P94_40 = system: P94_40
Procedure, shortened: as §1

PAD = system: PAD
Procedure, shortened: as §1

PC15 = system: PC15
Procedure, shortened: as §1

PC26 = system: PC26
Procedure, shortened: as §1

PC49 = system: PC49
Procedure, shortened: as §1

SC27B = system: SC27B
Procedure, shortened: as §1

TAB109 = system: TAB109
Procedure, shortened: as §1

TAB113 = system: TAB113
Procedure, shortened: as §1

TAB165 = system: TAB165
Procedure, shortened: as §1

Measured: Potency

CCN(CC)CCO[C@H]1CC[C@@]2(C)C(=CC[C@@H]3[C@H]2CC[C@]2(C)C(=O)CC[C@H]32)C1
inactive: CP252 | CP256 | CP260 | CP262 | CP265 | CP266 | CP268 | CP269 | CP286 | CP291 | CP297 | CP305 | CP315 | CP325 | CP329 | CP335 | DFO2036 | DIV14 | DIV30 | Dd2 | ECU | FAB9 | GB4 | HB3 | JCK | N140 | P93_24 | P94_40 | PAD | PC15 | PC26 | PC49 | SC27B | TAB109 | TAB113 | TAB165
